# This is one part of a sample in which the strongest signals are shown more often than they occur.
# B1: CRT-1 (Homo sapiens), P27797 (protein)
# chain: MLLSVPLLLGLLGLAVAEPAVYFKEQFLDGDGWTSRWIESKHKSDFGKFVLSSGKFYGDEEKDKGLQTSQDARFYALSASFEPFSNKGQTLVVQFTVKHEQNIDCGGGYVKLFPNSLDQTDMHGDSEYNIMFGPDICGPGTKKVHVIFNYKGKNVLINKDIRCKDDEFTHLYTLIVRPDNTYEVKIDNSQVESGSLEDDWDFLPPKKIKDPDASKPEDWDERAKIDDPTDSKPEDWDKPEHIPDPDAKKPEDWDEEMDGEWEPPVIQNPEYKGEWKPRQIDNPDYKGTWIHPEIDNPEYSPDPSIYAYDNFGVLGLDLWQVKSGTIFDNFLITNDEAYAEEFGNETWGVTKAAEKQMKDKQDEEQRLKEEEEDKKRKEEEEAEDKEDDEDKDEDEEDEEDKEEDEEEDVPGQAKDEL
# How the values were obtained:
# Assay in all cases: glycan array binding signal (z-score within array); higher = stronger binding
# Details in all cases: glycan notation: IUPAC condensed, linker removed
# [1] = molecular target: Gal3S(b1-3)GalNAc
# In short: (§1)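 Arrays were curated from the Consortium for Functional Glycomics database, 3228 in total, and kept only where the protein sequence was available. Binding is expressed as a within-array Z-score. This score was averaged across arrays of the same protein sequence at different concentrations or buffers and across linkers, and negative values can be read as non-binding.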
# [2] = molecular target: Gal3S(b1-4)GlcNAc6S
# In short: as §1
# [3] = molecular target: Gal6S(b1-4)Glc
# In short: as §1
# [4] = molecular target: Gal6S(b1-4)GlcNAc
# In short: as §1
# [5] = molecular target: GalNAc(b1-3)Gal(a1-4)Gal(b1-4)GlcNAc(b1-3)Gal(b1-4)Glc
# In short: as §1
# [6] = molecular target: GalNAc(b1-3)GlcNAc
# In short: as §1
# [7] = molecular target: GalNAc(b1-6)GalNAc
# In short: as §1
# [8] = molecular target: Glc(a1-6)Glc(a1-6)Glc(a1-6)Glc
# In short: as §1
# [9] = molecular target: GlcNAc(a1-4)Gal(b1-4)GlcNAc(b1-3)Gal(b1-4)[Fuc(a1-3)]GlcNAc(b1-3)Gal(b1-4)[Fuc(a1-3)]GlcNAc
# In short: as §1
# [10] = molecular target: GlcNAc(a1-6)Gal(b1-4)GlcNAc
# In short: as §1
# [11] = molecular target: GlcNAc(b1-3)Gal(b1-4)GlcNAc(b1-2)[GlcNAc(b1-3)Gal(b1-4)GlcNAc(b1-6)]Man(a1-6)[GlcNAc(b1-3)Gal(b1-4)GlcNAc(b1-2)Man(a1-3)]Man(b1-4)GlcNAc(b1-4)GlcNAc
# In short: as §1
# [12] = molecular target: GlcNAc(b1-3)Gal(b1-4)GlcNAc(b1-3)Gal(b1-4)GlcNAc(b1-2)Man(a1-3)[GlcNAc(b1-3)Gal(b1-4)GlcNAc(b1-3)Gal(b1-4)GlcNAc(b1-2)Man(a1-6)]Man(b1-4)GlcNAc(b1-4)[Fuc(a1-6)]GlcNAc
# In short: as §1
# [13] = molecular target: GlcNAc(b1-3)Gal(b1-4)GlcNAc(b1-3)Gal(b1-4)GlcNAc(b1-3)Gal(b1-4)GlcNAc(b1-3)Gal(b1-4)GlcNAc(b1-2)Man(a1-3)[GlcNAc(b1-3)Gal(b1-4)GlcNAc(b1-3)Gal(b1-4)GlcNAc(b1-3)Gal(b1-4)GlcNAc(b1-3)Gal(b1-4)GlcNAc(b1-2)Man(a1-6)]Man(b1-4)GlcNAc(b1-4)GlcNAc
# In short: as §1
# [14] = molecular target: GlcNAc(b1-3)Man
# In short: as §1
# [15] = molecular target: Neu5Ac(a2-3)Gal(b1-3)GlcNAc(b1-2)[Neu5Ac(a2-3)Gal(b1-3)GlcNAc(b1-4)]Man(a1-6)[Neu5Ac(a2-3)Gal(b1-3)GlcNAc(b1-2)Man(a1-3)]Man(b1-4)GlcNAc(b1-4)GlcNAc
# In short: as §1
# [16] = molecular target: Neu5Ac(a2-3)Gal(b1-4)GlcNAc(b1-6)[Neu5Ac(a2-3)Gal(b1-3)]GalNAc
# In short: as §1
# [17] = molecular target: Neu5Ac(a2-3)Gal(b1-4)[Fuc(a1-3)]GlcNAc(b1-3)Gal(b1-4)GlcNAc
# In short: as §1
# [18] = molecular target: Neu5Ac(a2-3)[GalNAc(b1-4)]Gal(b1-4)GlcNAc(b1-3)GalNAc
# In short: as §1
# [19] = molecular target: Neu5Ac(a2-6)Gal(b1-4)GlcNAc(b1-2)Man(a1-3)[GlcNAc(b1-2)Man(b1-4)GlcNAc(b1-2)Man(a1-6)]Man(b1-4)GlcNAc(b1-4)GlcNAc
# In short: as §1
# [20] = molecular target: Neu5Ac(a2-6)Gal(b1-4)GlcNAc(b1-2)Man(a1-3)[Man(a1-6)]Man(b1-4)GlcNAc(b1-4)GlcNAc
# In short: as §1
# [21] = molecular target: Neu5Ac(a2-6)Gal(b1-4)GlcNAc(b1-2)Man(a1-3)[Neu5Ac(a2-6)Gal(b1-4)GlcNAc(b1-2)Man(a1-6)]Man(b1-4)GlcNAc(b1-4)GlcNAc
# In short: as §1
# [22] = molecular target: Neu5Ac(a2-6)Gal(b1-4)GlcNAc(b1-3)Gal(b1-4)GlcNAc(b1-3)Gal(b1-4)GlcNAc(b1-2)Man(a1-3)[Neu5Ac(a2-6)Gal(b1-4)GlcNAc(b1-3)Gal(b1-4)GlcNAc(b1-3)Gal(b1-4)GlcNAc(b1-2)Man(a1-6)]GalNAc
# In short: as §1
# [23] = molecular target: Neu5Ac(a2-6)Gal(b1-4)GlcNAc(b1-3)Gal(b1-4)GlcNAc(b1-3)GalNAc
# In short: as §1
# [24] = molecular target: Neu5Ac(a2-6)GalNAc
# In short: as §1
# [25] = molecular target: Neu5Ac(a2-8)Neu5Gc(a2-3)Gal(b1-4)GlcNAc
# In short: as §1
# [26] = molecular target: Neu5Gc(a2-3)Gal(b1-3)GlcNAc
# In short: as §1
# [27] = molecular target: Neu5Gc(a2-8)Neu5Gc(a2-3)Gal(b1-4)GlcNAc
# In short: as §1
binder,measurement,setting,value
B1,glycan array binding signal (z-score),[1],-0.188
same,glycan array binding signal (z-score),[2],-0.498
same,glycan array binding signal (z-score),[3],-0.297
same,glycan array binding signal (z-score),[4],-0.673
same,glycan array binding signal (z-score),[5],0.488
same,glycan array binding signal (z-score),[6],0.853
same,glycan array binding signal (z-score),[7],0.544
same,glycan array binding signal (z-score),[8],0.137
same,glycan array binding signal (z-score),[9],1.95
same,glycan array binding signal (z-score),[10],-0.513
same,glycan array binding signal (z-score),[11],2.14
same,glycan array binding signal (z-score),[12],1.91
same,glycan array binding signal (z-score),[13],0.27
same,glycan array binding signal (z-score),[14],0.915
same,glycan array binding signal (z-score),[15],-0.396
same,glycan array binding signal (z-score),[16],-0.461
same,glycan array binding signal (z-score),[17],0.745
same,glycan array binding signal (z-score),[18],-0.233
same,glycan array binding signal (z-score),[19],12.5
same,glycan array binding signal (z-score),[20],0.357
same,glycan array binding signal (z-score),[21],2.53
same,glycan array binding signal (z-score),[22],1.9
same,glycan array binding signal (z-score),[23],-1.62
same,glycan array binding signal (z-score),[24],0.869
same,glycan array binding signal (z-score),[25],-0.349
same,glycan array binding signal (z-score),[26],-0.645
same,glycan array binding signal (z-score),[27],-0.33

# From the supplement of paper PMC8728848
